# Values joined by “and” are separate entries in the source; they are usually repeats but may differ in a detail not shown here. Identical values can stand only once. Values without a mark were called inactive. Records with an inconclusive call do not appear. A structure can be active in one record and inactive in another. Active and inactive are the calls of the source. Unless noted, calls come from the whole dose curve; as a rule, active = well fitted curve in the direction sought with a large enough effect; inconclusive = small, poorly fitted or top-dose-only effect, or another doubt; inactive = no such curve, though single readings can be large; an effect the other way counts as inactive or inconclusive.
# Legend:
# PA-1 = test: Primary qHTS to identify gynecologic anti-cancer compounds using libraries of approved drugs and bioactive compounds (AID 1345084); details: Gynecologic cancer cell panel viability, ATPlite luminescence, 48 h; series mostly up to 57.5 µM; note: nearly all actives have a fitted effect of over 55% in size; note: potency is the fitted concentration of half-maximal effect
# In short: (§1)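 Cytotoxicity screen measuring ATP content by luciferase luminescence. Each compound is applied at five concentrations for 48 h at 37 C with 5% CO2.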
# SKOV3 = test: as above; details: Gynecologic cancer cell panel viability, ATPlite luminescence, 48 h; series mostly up to 57.5 µM
# In short: as §1
# Tov-21-G = test: as above; details: Gynecologic cancer cell panel viability, ATPlite luminescence, 48 h; series mostly up to 57.5 µM
# In short: as §1
# Tov112D = test: as above; details: Gynecologic cancer cell panel viability, ATPlite luminescence, 48 h; series mostly up to 57.5 µM
# In short: as §1
# [1] = Drug repurposing screens with cells derived from glioblastoma tumor samples (AID 1345199); details: GBM patient neurospheres viability, ATP luminescence, 48 h; note: nearly all actives have a fitted effect of over 40% in size; note: potency is the fitted concentration of half-maximal effect; for activity, negative = cell killing: % is set by controls: 0 for no effect and ±100 for the full control effect
# In short: (§2)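 Four patient lines of CD133+ GBM neurospheres were screened at several concentrations; hits were retested in those lines plus three slower-growing GBM lines, using 48-hour treatment and ATP-based viability.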
# astro = test: as above; details: viability, ATP luminescence, 48 h; series mostly up to 45.9 µM
# In short: as §2
# [2] = biological target: Nuclear receptor subfamily 1 group I member 2 (Rattus norvegicus) (UniProt Q9R1A7); test: qHTS assay for small molecule activators of the rat pregnane X receptor (rPXR) signaling pathway (AID 651751; call rule not given here; note: 0% is about no effect); details: rPXR reporter cells, luciferase (One-Glo), 24 h
# [3] = qHTS assay for small molecule activators of the human pregnane X receptor (PXR) signaling pathway (AID 720659; call rule not given here; note: 0% is about no effect)
# [4] = at 45.9 µM (top of the series), tumour line B
# [5] = at 45.9 µM (top of the series), tumour line D
# [6] = at 46.1 µM (top of the series), tumour line C
# [7] = at 46 µM (top of the series), tumour line A
# Nuclear receptor subfamily 1 group I member 2 (Rattus norvegicus), sequence (Q9R1A7 whole entry, looked up): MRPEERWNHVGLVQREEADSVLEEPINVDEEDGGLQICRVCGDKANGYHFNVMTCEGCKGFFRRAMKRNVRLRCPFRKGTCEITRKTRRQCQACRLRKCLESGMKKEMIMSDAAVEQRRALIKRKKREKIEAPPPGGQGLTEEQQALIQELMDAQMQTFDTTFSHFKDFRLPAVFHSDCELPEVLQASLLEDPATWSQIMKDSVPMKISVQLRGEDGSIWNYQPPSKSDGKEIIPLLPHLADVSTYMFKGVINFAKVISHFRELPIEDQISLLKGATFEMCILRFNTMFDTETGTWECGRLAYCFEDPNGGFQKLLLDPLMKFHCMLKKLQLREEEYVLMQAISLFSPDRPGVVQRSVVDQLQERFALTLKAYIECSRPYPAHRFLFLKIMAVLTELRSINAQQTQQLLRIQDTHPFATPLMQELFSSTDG
smiles,measurement,setting,value
COc1ccc2c(c1)c(CC(=O)OCC(=O)O)c(C)n2C(=O)c1ccc(Cl)cc1,Potency,PA-1,inactive
same,Potency,SKOV3,inactive
same,Potency,Tov-21-G,inactive
same,Potency,Tov112D,inactive
same,"activity, negative = cell killing",[1]; [4],-1.02%
same,"activity, negative = cell killing",[1]; [5],-7.57%
same,"activity, negative = cell killing",[1]; [6],8.41%
same,Potency,astro,inactive
NNC(=O)c1ccncc1,Potency,PA-1,inactive
same,Potency,SKOV3,inactive
same,Potency,Tov-21-G,inactive
same,Potency,Tov112D,inactive
same,"activity, negative = cell killing",[1]; [4],-4.35%
same,"activity, negative = cell killing",[1]; [5],-4.61%
same,"activity, negative = cell killing",[1]; [6],-1.87%
same,max response,[2],6.47%
same,outcome,[3],inactive
COc1cc2ncnc(Nc3cccc(Cl)c3)c2cc1OC,Potency,PA-1,inactive
same,Potency,Tov-21-G,inactive
same,Potency,Tov112D,inactive
CCc1c2c(nc3ccc(OC(=O)N4CCC(N5CCCCC5)CC4)cc13)-c1cc3c(c(=O)n1C2)COC(=O)[C@]3(O)CC,Potency,PA-1,12.6 µM (active)
same,Potency,Tov-21-G,inactive
same,Potency,Tov112D,10 µM (active)
same,"activity, negative = cell killing",[1]; [6],-5.46%
same,Potency,[1]; tumour line A,1 µM (active)
O=C(O)CSCC(=O)NC1CCSC1=O (stereo not drawn),Potency,PA-1,inactive
same,Potency,SKOV3,inactive
same,Potency,Tov-21-G,inactive
same,Potency,Tov112D,inactive
same,"activity, negative = cell killing",[1]; [4],-7.24%
same,"activity, negative = cell killing",[1]; [6],18.1%
same,Potency,astro,inactive
CCCc1cc(C(N)=S)ccn1,Potency,PA-1,inactive
same,Potency,SKOV3,inactive
same,Potency,Tov-21-G,inactive
same,Potency,Tov112D,inactive
same,"activity, negative = cell killing",[1]; [4],-7.71%
same,"activity, negative = cell killing",[1]; [5],-14.3%
same,"activity, negative = cell killing",[1]; [6],5.43%
same,Potency,astro,inactive
CCc1cc(C(N)=S)ccn1,Potency,PA-1,inactive
same,Potency,SKOV3,inactive
same,Potency,Tov-21-G,inactive
same,Potency,Tov112D,inactive
same,"activity, negative = cell killing",[1]; [4],-9.3%
same,"activity, negative = cell killing",[1]; [5],-29.7%
same,"activity, negative = cell killing",[1]; [6],-26.9%
same,max response,[2],7.13% and -2.63%
Nc1nc(N)nc(-c2cc(Cl)ccc2Cl)n1,Potency,PA-1,inactive
same,Potency,SKOV3,inactive
same,Potency,Tov-21-G,inactive
same,Potency,Tov112D,inactive
same,"activity, negative = cell killing",[1]; [4],1.99%
same,"activity, negative = cell killing",[1]; [5],7.54%
same,"activity, negative = cell killing",[1]; [6],13.1%
same,Potency,astro,inactive
COC(=O)Nc1nc2ccc(Sc3ccccc3)cc2[nH]1,Potency,PA-1,1.41 µM (active)
same,Potency,Tov-21-G,2.82 µM (active)
same,Potency,Tov112D,1.41 µM (active)
same,"activity, negative = cell killing","[1]; at 20 µM (top of the series), tumour line C",-28.6%
same,Potency,[1]; tumour line A,0.224 µM (active)
O=C(N[C@H](CO)[C@H](O)c1ccc([N+](=O)[O-])cc1)C(Cl)Cl,Potency,PA-1,inactive
same,Potency,SKOV3,inactive
same,Potency,Tov112D,inactive
same,"activity, negative = cell killing",[1]; [4],-13.1%
same,"activity, negative = cell killing",[1]; [7],-46.2%
same,"activity, negative = cell killing",[1]; [6],-18.2%
same,"activity, negative = cell killing","[1]; at 91.6 µM (top of the series), tumour line B",-17.6%
same,Potency,astro,inactive
same,max response,[2],-5.66% and -3.04%
CCN(CC)CC#CCOC(=O)C(O)(c1ccccc1)C1CCCCC1 (stereo not drawn),"activity, negative = cell killing",[1]; [4],-22.3%
same,Potency,[1]; tumour line A,10 µM (active)
same,Potency,[1]; tumour line C,20.6 µM (active)
same,Potency,astro,inactive
Cc1c(-c2ccc(O)cc2)n(Cc2ccc(OCCN3CCCCCC3)cc2)c2ccc(O)cc12,Potency,Tov-21-G,inactive
CCCCCCNC(=O)n1cc(F)c(=O)[nH]c1=O,Potency,Tov112D,inactive
same,"activity, negative = cell killing",[1]; [6],-20.6%
CC(=O)CC(c1ccccc1)c1c(O)c2ccccc2oc1=O (stereo not drawn),Potency,Tov-21-G,inactive
same,Potency,Tov112D,inactive
same,"activity, negative = cell killing",[1]; [4],-11.1% and -14.3%
same,"activity, negative = cell killing",[1]; [5],1.21% and -22.4%
same,"activity, negative = cell killing",[1]; [7],-22%
same,"activity, negative = cell killing",[1]; [6],-1.82% and -1.98%
same,Potency,astro,inactive
same,max response,[2],2.18%
same,outcome,[3],inactive
CC(=O)[C@H]1CC[C@H]2[C@@H]3CCC4=CC(=O)CC[C@]4(C)[C@H]3CC[C@]12C,"activity, negative = cell killing",[1]; [4],-26.3%
same,Potency,[1]; tumour line D,12.6 µM (active)
CCCCc1oc2ccc(NS(C)(=O)=O)cc2c1C(=O)c1ccc(OCCCN(CCCC)CCCC)cc1,Potency,astro,20 µM (active)
NC(N)=NC(N)=NCCc1ccccc1,Potency,SKOV3,14.1 µM (active)
same,Potency,Tov-21-G,inactive
same,Potency,Tov112D,inactive
same,"activity, negative = cell killing","[1]; at 21.2 µM (top of the series), tumour line B",-24.6%
same,"activity, negative = cell killing","[1]; at 21.3 µM (top of the series), tumour line A",-28.1%
same,"activity, negative = cell killing",[1]; [4],-14.4%
same,Potency,[1]; tumour line D,25.1 µM (active)
same,Potency,astro,inactive
same,outcome,[3],inactive
Nc1nc(=S)c2[nH]cnc2[nH]1,Potency,PA-1,3.55 µM (active)
same,Potency,Tov-21-G,3.55 µM (active)
same,Potency,Tov112D,1.41 µM (active)
same,Potency,astro,inactive
CCCc1nc(C)c2c(=O)[nH]c(-c3cc(S(=O)(=O)N4CCN(CC)CC4)ccc3OCC)nn12,Potency,SKOV3,inactive
same,Potency,Tov-21-G,inactive
same,Potency,Tov112D,inactive
same,"activity, negative = cell killing",[1]; [4],-13%
same,"activity, negative = cell killing",[1]; [5],-20.9%
same,"activity, negative = cell killing",[1]; [6],-8.37%
same,Potency,[1]; tumour line A,17.8 µM (active)
same,Potency,astro,inactive
CCN(CC)CCn1c(=O)c(Cc2ccc(OC)cc2)nc2ccccc21,"activity, negative = cell killing",[1]; [4],-5.87%
same,"activity, negative = cell killing",[1]; [5],-15.6%
same,"activity, negative = cell killing",[1]; [6],14.7%
same,Potency,[1]; tumour line A,10 µM (active)
Cc1ccnc2c1NC(=O)c1cccnc1N2C1CC1,Potency,PA-1,inactive
same,Potency,Tov-21-G,inactive
same,Potency,Tov112D,inactive
same,"activity, negative = cell killing",[1]; [4],-8.19%
same,"activity, negative = cell killing",[1]; [5],4.3%
same,"activity, negative = cell killing",[1]; [7],-21.5%
same,"activity, negative = cell killing",[1]; [6],-3.33%
same,max response,[2],-6.61%
same,outcome,[3],inactive

# — PubChem BioAssay (NCATS)
